About 83,000 compounds went through this panel and 20% of them were active in at least one assay; those are over-represented in the sample as a whole.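 Results are percent growth after 48 hours of single-concentration exposure. 100 means growth as in untreated cells, lower positive values show inhibition; negative values down to -100 show cell death.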 Active and inactive are the calls of the source. Rule for the calls: active = growth percent below 10; inactive = the rest.
How the values were obtained:
Experiment in all cases: NCI-60 one-dose screen, 48 h (100 = growth as untreated, 0 = no growth, -100 = all killed)
Settings in all cases: 10 µM unless noted
RPMI-8226 leukemia = system: RPMI-8226 leukemia
OVCAR-8 ovarian = system: OVCAR-8 ovarian
OVCAR-5 ovarian = system: OVCAR-5 ovarian
OVCAR-4 ovarian = system: OVCAR-4 ovarian
SK-OV-3 ovarian = system: SK-OV-3 ovarian
IGROV1 ovarian = system: IGROV1 ovarian
OVCAR-3 ovarian = system: OVCAR-3 ovarian
HS 578T breast = system: HS 578T breast
NCI/ADR-RES ovarian = system: NCI/ADR-RES ovarian
T-47D breast = system: T-47D breast
BT-549 breast = system: BT-549 breast
MDA-MB-435 melanoma = system: MDA-MB-435 melanoma
SW-620 colon = system: SW-620 colon
MCF7 breast = system: MCF7 breast
HCT-116 colon = system: HCT-116 colon
HCC-2998 colon = system: HCC-2998 colon
KM12 colon = system: KM12 colon

Measured: growth

Cc1c(Cl)cccc1NC(=O)c1sc2nc3c(cc2c1N)CCCCCC3
inactive: RPMI-8226 leukemia 18.4% | OVCAR-8 ovarian 17.5% | OVCAR-5 ovarian 46.7% | OVCAR-4 ovarian 46.8% | SK-OV-3 ovarian 34.8% | IGROV1 ovarian 42.9% | HS 578T breast 24.6% | NCI/ADR-RES ovarian 17.1% | T-47D breast 40.2% | BT-549 breast 11.2% | SW-620 colon 21.4% | MCF7 breast 15.1% | HCC-2998 colon 52.2% | KM12 colon 19.1%
active: OVCAR-3 ovarian -18.1% | MDA-MB-435 melanoma -19.5% | HCT-116 colon 5.07%

CN(C)CCCn1c2c(c3cc(-c4cccc(S(N)(=O)=O)c4)ccc3c1=O)C(=O)c1ccccc1-2
inactive: RPMI-8226 leukemia 70.3% | OVCAR-8 ovarian 56% | OVCAR-5 ovarian 97.7% | OVCAR-4 ovarian 82.3% | SK-OV-3 ovarian 67.8% | IGROV1 ovarian 66.7% | OVCAR-3 ovarian 87.8% | HS 578T breast 99.6% | NCI/ADR-RES ovarian 70.6% | T-47D breast 74.7% | BT-549 breast 76.1% | MDA-MB-435 melanoma 80.3% | SW-620 colon 36.8% | MCF7 breast 27.7% | HCC-2998 colon 77.2% | KM12 colon 65.5%
active: HCT-116 colon -82.6%

C=C1C(=O)O[C@H]2[C@H]1CC/C(COC(=O)c1cccnc1N)=C\CC[C@@]1(C)O[C@@H]21
active: RPMI-8226 leukemia -19.2% | OVCAR-3 ovarian -4.59% | BT-549 breast -37.2% | MDA-MB-435 melanoma -4.17% | SW-620 colon 4.05% | MCF7 breast 7.98% | HCT-116 colon 3.94%
inactive: OVCAR-8 ovarian 14.9% | OVCAR-5 ovarian 36.1% | OVCAR-4 ovarian 54.7% | SK-OV-3 ovarian 71.3% | IGROV1 ovarian 13.8% | HS 578T breast 28.9% | NCI/ADR-RES ovarian 31.9% | T-47D breast 50.7% | HCC-2998 colon 35.3% | KM12 colon 13.4%

Cn1c2ccccc2c2c(OC(=O)c3ccccc3)c3c(nc21)-c1ccccc1C3
inactive: RPMI-8226 leukemia 96.2% | OVCAR-8 ovarian 92.7% | OVCAR-5 ovarian 112% | OVCAR-4 ovarian 95.7% | SK-OV-3 ovarian 92% | IGROV1 ovarian 82.5% | OVCAR-3 ovarian 99.1% | HS 578T breast 107% | NCI/ADR-RES ovarian 99% | T-47D breast 63.7% | BT-549 breast 94% | MDA-MB-435 melanoma 104% | SW-620 colon 105% | MCF7 breast 72.7% | HCT-116 colon 95.9% | HCC-2998 colon 106% | KM12 colon 96.7%

COC1=CC=CC2(OC)C3(O)CCCc4cccc(c43)N3C(=O)COC132 (stereo not drawn)
inactive: RPMI-8226 leukemia 92.4% | OVCAR-8 ovarian 99.2% | OVCAR-5 ovarian 104% | OVCAR-4 ovarian 96.6% | SK-OV-3 ovarian 107% | IGROV1 ovarian 94.7% | OVCAR-3 ovarian 109% | HS 578T breast 93.7% | NCI/ADR-RES ovarian 101% | T-47D breast 97.7% | BT-549 breast 103% | MDA-MB-435 melanoma 103% | SW-620 colon 103% | MCF7 breast 96.3% | HCT-116 colon 89.7% | HCC-2998 colon 103% | KM12 colon 105%

O=C(O)c1ccc(-n2cc(/C=N/Nc3ccc(Cl)cc3Cl)c(-c3ccccc3)n2)cc1
inactive: RPMI-8226 leukemia 83.2% | OVCAR-8 ovarian 98.6% | OVCAR-5 ovarian 107% | OVCAR-4 ovarian 87.3% | SK-OV-3 ovarian 89.4% | IGROV1 ovarian 89% | OVCAR-3 ovarian 88.7% | HS 578T breast 107% | NCI/ADR-RES ovarian 92.3% | T-47D breast 70.7% | BT-549 breast 79.3% | MDA-MB-435 melanoma 95.5% | SW-620 colon 96.3% | MCF7 breast 69.8% | HCT-116 colon 76.8% | HCC-2998 colon 101% | KM12 colon 83.4%

OCCNc1nc(NCCO)nc(Nc2ccc(C3=NN(c4cc(Cl)cc(Cl)c4)C(c4ccccc4)C3)cc2)n1 (stereo not drawn)
inactive: RPMI-8226 leukemia 30.9% | OVCAR-8 ovarian 48.9% | OVCAR-5 ovarian 85.8% | OVCAR-4 ovarian 57.7% | SK-OV-3 ovarian 94.5% | IGROV1 ovarian 57.5% | OVCAR-3 ovarian 26.2% | HS 578T breast 62.9% | NCI/ADR-RES ovarian 57.2% | T-47D breast 63.6% | BT-549 breast 59.4% | MDA-MB-435 melanoma 49.5% | SW-620 colon 60% | MCF7 breast 16.3% | HCT-116 colon 33.8% | HCC-2998 colon 52.8% | KM12 colon 27.9%

CN(C)c1ccc(-c2ccc3[nH]c(=O)nc(-c4ccc(F)cc4)c3c2)cn1
inactive: RPMI-8226 leukemia 46.9% | OVCAR-8 ovarian 43.5% | OVCAR-5 ovarian 79.9% | OVCAR-4 ovarian 66.5% | SK-OV-3 ovarian 36.2% | IGROV1 ovarian 53.8% | HS 578T breast 28.5% | NCI/ADR-RES ovarian 51.7% | T-47D breast 36.6% | BT-549 breast 40.6% | SW-620 colon 29.8% | MCF7 breast 29.4% | HCT-116 colon 22.2% | HCC-2998 colon 84.3% | KM12 colon 31.5%
active: OVCAR-3 ovarian 6.67% | MDA-MB-435 melanoma 2.63%

COc1cc(NCC(=O)Nc2cc(Nc3ccc(C)cc3)ncn2)c(Cl)c(OC)c1Cl
inactive: RPMI-8226 leukemia 82.9% | OVCAR-8 ovarian 88.4% | OVCAR-5 ovarian 92.3% | OVCAR-4 ovarian 78.5% | SK-OV-3 ovarian 81.9% | IGROV1 ovarian 82.5% | OVCAR-3 ovarian 84.3% | HS 578T breast 83.5% | NCI/ADR-RES ovarian 91.3% | T-47D breast 70.6% | BT-549 breast 101% | MDA-MB-435 melanoma 102% | SW-620 colon 103% | MCF7 breast 78.6% | HCT-116 colon 88.4% | HCC-2998 colon 92.6% | KM12 colon 87.5%
